Only some compounds are listed: those with a hit (about 4.1% of all), similar ones and a draw of the others.
697 NFkB inh: inhibitors of the PMA/ionomycin-induced NF-kB reporter in 697 B cells | 697 B-cell NF-kB luciferase reporter, 16 h | AID 435022 | inhibition, % at 4 µM | 330,000 compounds, 0.33% hits; in the data active = inhibition above about 35%
Gli-Sufu antag: blocks Gli-Sufu signaling in a luciferase reporter; inhibition, % at 5 µM; Sufu-KO-LIGHT fibroblasts, Gli luciferase reporter luminescence; AID 588413; 340,000 compounds, 0.74% hits;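 active = inhibition above about 55%, limit read from the data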;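 also: 0% = DMSO-treated cells and 100% = wells with medium but no cells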
Jurkat NFkB inh: inhibitors of the PMA/ionomycin-induced NF-kB reporter in Jurkat cells; PMA/ionomycin-induced NF-kB luciferase reporter, luminescence; inhibition, % at 4 µM; 330,000 compounds, 0.53% hits; AID 435003; in the data active = inhibition above about 50%
Mdm2 MdmX PPI: human Mdm2/MdmX binding inhibition | O15151+Q00987 | SaOS-2 split-luciferase Mdm2/MdmX complementation, luminescence | inhibition, % at 8 µM | 330,000 compounds, 3% hits;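 active = inhibition of at least 50% at 8 µM in the primary screen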
Target sequence (O15151 whole entry, looked up): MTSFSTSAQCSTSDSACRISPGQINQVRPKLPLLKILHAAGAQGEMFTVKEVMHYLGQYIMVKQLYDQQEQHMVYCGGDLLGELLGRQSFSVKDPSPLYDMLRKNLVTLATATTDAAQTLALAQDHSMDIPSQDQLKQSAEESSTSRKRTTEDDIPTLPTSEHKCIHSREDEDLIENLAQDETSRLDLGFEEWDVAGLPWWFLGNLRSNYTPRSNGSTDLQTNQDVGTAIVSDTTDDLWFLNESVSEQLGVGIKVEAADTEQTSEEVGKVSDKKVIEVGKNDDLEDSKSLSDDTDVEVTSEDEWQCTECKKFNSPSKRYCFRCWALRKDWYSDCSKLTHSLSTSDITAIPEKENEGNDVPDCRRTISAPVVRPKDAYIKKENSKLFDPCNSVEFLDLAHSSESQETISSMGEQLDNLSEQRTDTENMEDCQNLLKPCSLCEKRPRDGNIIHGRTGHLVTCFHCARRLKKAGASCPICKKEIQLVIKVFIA
Target sequence (Q00987 whole entry, looked up): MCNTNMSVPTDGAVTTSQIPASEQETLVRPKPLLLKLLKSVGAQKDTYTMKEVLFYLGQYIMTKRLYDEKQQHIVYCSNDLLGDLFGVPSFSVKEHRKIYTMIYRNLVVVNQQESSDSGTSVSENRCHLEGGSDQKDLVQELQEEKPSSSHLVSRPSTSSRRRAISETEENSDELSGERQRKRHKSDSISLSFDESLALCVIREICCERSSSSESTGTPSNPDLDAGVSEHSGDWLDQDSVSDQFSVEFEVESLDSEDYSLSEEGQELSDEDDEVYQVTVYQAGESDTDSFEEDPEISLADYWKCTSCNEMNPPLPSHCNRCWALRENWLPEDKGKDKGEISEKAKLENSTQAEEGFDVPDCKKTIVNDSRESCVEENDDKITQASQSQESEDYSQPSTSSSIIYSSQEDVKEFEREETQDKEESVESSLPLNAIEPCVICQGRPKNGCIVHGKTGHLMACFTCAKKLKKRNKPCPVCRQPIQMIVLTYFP
KLF5 inhibitor: inhibitors of KLF5 expression | DLD-1 KLF5 promoter-luciferase reporter, luminescence | inhibition, % at 5 µM | 290,000 compounds, 0.23% hits | AID 1700;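 active = inhibition above a per-plate limit of that plate's mean compound inhibition plus 3 SD, cut at about 60% in these data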;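 also: 0% = DMSO wells and 100% = LY294002 at 200 µM; higher means less KLF5 promoter-driven luciferase light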
aSyn 5UTR inh: MLPCN primary screen, SNCA 5' untranslated region. alpha-synuclein 5'UTR reporter, inhibitor activity. inhibition, % (tested at 7.5 µM). 300,000 compounds, 0.82% hits. AID 1813; in the data active = inhibition above about 60%; inconclusive = no clear call, values can overlap the other calls;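 also: H4 neuroglioblastoma cells stably carrying SNCA 5'UTR luciferase fusion; 0% = DMSO wells and 100% = positive control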
Mdm2 MdmX conf: confirmation of human Mdm2/MdmX interaction inhibitors. shares compounds with Mdm2 MdmX PPI. Mdm2-MdmX binding, luminescent assay. inhibition, % at 8 µM. 10,000 compounds, 55% hits. AID 489028; in the data active = inhibition above about 40%
Full FLuc ctr: inhibits full-length luciferase, flagging false Mdm2/MdmX hits; shares compounds with Mdm2 MdmX PPI; SaOS-2 full-length luciferase counterscreen, luminescence; inhibition, % at 8 µM; 6,200 compounds, 77% hits; AID 504607;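 active = mean inhibition at 8 µM reaching about 37%, which flags the compound as non-specific, limit read from the data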;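 also: p53-null SaOS-2 cells with luciferase driven by a doxycycline-inducible promoter; compound on cells about two nights before reading with doxycycline added after day one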
Starred values were filed as active, the others as inactive; ? = inconclusive; . = not tested or not shown.

SMILES	697 NFkB inh	Gli-Sufu antag	Jurkat NFkB inh	Mdm2 MdmX PPI	KLF5 inhibitor	aSyn 5UTR inh	Mdm2 MdmX conf	Full FLuc ctr
COc1ccc(Cc2[nH]n3c(=O)cc(C(C)C)nc3c2-c2ccccc2)cc1	0	14	2	62*	13	72*	62*	40*
CC(C)(C)c1cc(-c2nc(N)nc(N)n2)c(O)c(C(C)(C)C)c1	21	-18	1	68*	.	.	6	.
N#Cc1c([N+](=O)[O-])cc([N+](=O)[O-])cc1S(=O)(=O)Cc1ccccc1	-21	1	4	98*	.	.	96*	0
COc1cccc(CN(Cc2ccccc2F)S(=O)(=O)c2ccc(S(=O)(=O)NCc3ccccc3)cc2)c1	-7	1	9	52*	7	39	34	.
O=c1cc(O)c2sc(Nc3ccc(F)c(Cl)c3)nc2[nH]1	5	-3	0	60*	-6	-5	45*	63*
COc1cc2oc(=O)cc(-c3ccc(-c4ccc(CO)cc4)cc3)c2c(OC)c1OC	-10	-2	.	68*	.	.	64*	48*
COc1cc(SC)ccc1C(=O)N1CCc2ccccc21	12	-17	0	21	-10	15	.	.
COc1c(Cl)cc(Cl)cc1/C=N/NC(=O)c1nnn(-c2nonc2N)c1CN1CCC(C)CC1	12	-5	8	34	-24	4	.	.
CN1CCc2c(sc3c2C(=O)NC(c2ccco2)N3)C1 (stereo not given)	-3	0	13	22	-8	-18	.	.
CC(C)c1ccc(NC(=O)COC(=O)c2nn(C)c(=O)c3ccccc23)cc1	2	.	1	3	.	.	.	.
C[C@H](C[C@H](O)[C@H]1OC1(C)C)C1=C2C[C@H](O)C3[C@@]4(C)CCC(=O)C(C)(C)C4CC[C@]3(C)[C@@]2(C)CC1 (stereo not given in full)	-9	46	4	36	.	.	.	.
COc1ccccc1N(Cc1ccccc1)S(=O)(=O)c1cccc(C(=O)Nc2ccc(C)cn2)c1	-29	17	-10	55*	.	26	37	.
CCN(C(=O)CSc1nc2n[nH]c(C)c2c(=N)n1-c1ccc(Cl)c(C)c1)c1cccc(C)c1	5	9	9	76*	-57	49	21	.
Cn1nnnc1Sc1ncnc2scc(-c3ccc4c(c3)OCO4)c12	-20	12	-1	71*	.	.	37	.
COc1cc(-c2noc(C)c2C#Cc2ccc(N)cc2)cc(OC)c1OC	1	36	49	89*	56	88*	70*	89*
CC(C)Cc1cc(C(=O)Nc2ccc(Br)cc2)no1	5	4	-98	-111	-70	-137	.	.
COc1cc(OC)cc(-c2nc3ccccc3c(=O)n2OC(=O)c2ccc(Br)cc2)c1	1	-7	2	13	16	-6	.	.
CN(C)c1nc(N)ncc1-c1ccc(Oc2ccccc2)cc1	-31	18	-3	20	-12	-6	.	.
Cc1cccn2cc(-c3c[nH]c4ccccc34)nc12	5	2	-13	-46	-66	-39	.	.
COCc1cc(=O)[nH]c(/N=C(\N)Nc2cccc(Cl)c2)n1	1	1	1	3	-11	26	.	.
COc1ccc(CCNC(=O)CCCN2C(=O)C(c3ccccc3)Oc3cccnc32)cc1OC (stereo not given)	-26	33	2	13	-7	-2	.	.
Cc1ccc(-n2nnnc2-c2cccc(C)c2)cc1	-2	-1	-3	11	-31	4	.	.
COc1ccc2nc(-c3ccccc3)[nH]c(=O)c2c1	.	-63	.	.	.	.	.	.
COc1ccc(C(C(=O)NC2CCCCC2)N(C(=O)CCl)c2cccc(Cl)c2)cc1 (stereo not given)	.	.	.	.	-3	-74	.	.
CCNc1nc(NC(C)C)nc(Oc2ccc(OCc3ccccc3)nn2)n1	7	1	-1	28	9	33	.	.
SMILES	697 NFkB inh	Gli-Sufu antag	Jurkat NFkB inh	Mdm2 MdmX PPI	KLF5 inhibitor	aSyn 5UTR inh	Mdm2 MdmX conf	Full FLuc ctr
CC(=O)Nc1ccc(-c2cc(-c3ccc(NC(C)=O)cc3)nc(-c3ccccc3)n2)cc1	-36	-6	-16	58*	7	16	34	.
Fc1c(F)c(-n2nnc3ccccc32)c(F)c(F)c1Cl	-16	-2	-12	-8	-15	-10	.	.
C/C(=N\O)C(C)(C)Nc1cccc(F)c1	4	0	-10	14	-21	12	.	.
Clc1ccc(CSc2ccc(-c3ccccn3)nn2)cc1	-38	-45	-44	60*	4	-132	60*	43*
Cc1ccc(/C=N/NC(=O)c2cc(-c3ccncc3)nc3ccccc23)o1	29	48	39	48	60	-12	.	.
COc1ccc(NC(=O)C2CCCN2C(=O)OC(C)(C)C)cc1 (stereo not given)	6	-1	9	-3	-47	1	.	.
CN1c2ccccc2C(C)(C)C12C=Nc1c(cc(N3CCOCC3)c3ccccc13)O2 (stereo not given)	-8	26	1	59*	1	29	14	.
CCC(C(=O)NC(C)(C)C)N(Cc1ccco1)C(=O)CNS(=O)(=O)c1ccc(OC)cc1 (stereo not given)	11	22	7	-20	4	-1	.	.
COc1ccc(CNC(=O)C[C@H]2C[C@H](C(=O)N3CCCCC3)[C@@]3(CCc4ccccc4)c4[nH]c5ccc(Cl)cc5c4CCN3C2=O)cc1OC	-11	-4	.	55*	.	.	1	.
COc1ccc(/C=C/C(O)=C2/C(=O)N(C)C3(C)CC2c2ccccc2O3)cc1 (stereo not given)	4	22	-4	73*	29	-60	31	.
C[C@@H](NC(=O)c1cc2c([nH]c3ccccc32)c(-c2ccccc2)n1)C(=O)O	8	11	6	0	-17	18	.	.
COc1ccc(-c2nnc(SCc3nc4ccccc4c(=O)[nH]3)o2)cc1	-26	2	-32	73*	-11	-70	58*	105*
CCOc1ccc(C(=O)CC(C(=O)O)N2CCCCC2)cc1 (stereo not given)	-12	-1	4	9	.	.	.	.
CC(Sc1ncnc2sc(-c3ccccc3)cc12)C(=O)NCC1CCCO1 (stereo not given)	-26	-6	1	67*	.	-16	59*	91*
COc1ccc(-n2cc(CNC3CCN(C)CC3)c(-c3cccc(F)c3)n2)cc1	13	-26	-15	66*	-33	-8	57*	41*
O=C(CCCCCNC(=O)N1CCn2c1nc1ccccc12)NCc1ccc(F)cc1	10	-8	23	13	-8	8	.	.

Compound activity as filed in PubChem BioAssay.
